Most compounds without a hit are left out; they make up all but 3.8% or so of the library.
TGFb SMAD3 inh: inhibitors of TGF-b signaling | hit rate 1.2% among 410,000 | HepG2 CAGA-GFP TGF-b/SMAD3 reporter, GFP fluorescence, 18 h; TGF-beta stimulated, 500 pg/mL final | Potency, µM (highest dose often 46.1 µM), for inactives: at the highest dose activity, negative = inhibition, hits mostly inhibitors | AID 588855; note: % is set by controls: 0 for no effect and ±100 for the full control effect; nearly all actives have a fitted effect of over 65% in size
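Inhibition of TGF-beta-driven CAGA-GFP reporter expression in HEPG2 cells is measured by cellular GFP fluorescence after 18 h stimulation with 500 pg/mL recombinant TGF-beta in 1% FBS medium at 37 degrees C.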
A549 tox: A549 cytotoxicity, counter-screen for Nrf2 inhibitors; AID 504648; hit rate 0.16% among 390,000; Potency, µM (top dose mostly 46 µM), for inactives: top-dose activity change, negative = cytotoxicity, most hits filed as inhibitors; A549 ARE-Fluc cells, CellTiter-Fluor viability, 18-24 h; note: % is set by controls: 0 for no effect and ±100 for the full control effect
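A549 ARE-Fluc cells in 5% FBS OPTI-MEM, 5000 cells/well, rested 2 h then exposed to compounds in concentration-response for 18-24 h at 37 °C. Viability by CellTiter-Fluor fluorescence (Ex 405/Em 525) after 30 min; luciferase luminescence (BugLite, 15 min, RT) read afterwards.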
ATXN2 expr inh: ATXN2 expression inhibition. hit rate 0.72% among 360,000. Potency, µM (highest dose often 57 µM), without a hit: at the top dose activity change, negative = inhibition, most hits filed as inhibitors. AID 1745845. HEK-293 ATXN2-luciferase reporter, luminescence, 24 h; note: % is set by controls: 0 for no effect and ±100 for the full control effect; nearly all actives have a fitted effect of over 55% in size
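ATXN2-luciferase reporter cells (luciferase flanked by upstream and downstream ATXN2 gene portions) were treated 24 h at 37 °C with compounds at up to 57 uM. SteadyGlo luminescence gave expression; GF-AFC fluorescence gave viability.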
Nrf2 block: Nrf2 pathway inhibition | A549 ARE-Fluc reporter, luciferase luminescence, 18-24 h | Potency, µM (top dose mostly 46 µM), without a hit: at the top dose activity change, negative = inhibition, actives largely listed as inhibitors | hit rate 2.1% among 360,000 | AID 504444; note: % is set by controls: 0 for no effect and ±100 for the full control effect; nearly all actives have a fitted effect of over 60% in size
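Reporter: ARE-Fluc in A549. Exposure: 18-24 h, 37 °C, 5% CO2, 5% FBS OPTI-MEM. Readouts: fluorescent cytotoxicity (CellTiter-Fluor), then luminescent Nrf2 signal after BugLite.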
HepG2 tox: HepG2 cytotoxicity, counter-screen for TGF-b inhibitors | HepG2 CAGA-GFP viability, ATP luminescence, 18 h | Potency, µM (doses to about 46.1 µM), inactives show at the highest dose activity change, negative = cytotoxicity, actives largely listed as cytotoxic | hit rate 0.76% among 410,000 | AID 588856
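CellTiter-Glo luminescence gave cytotoxicity after 18 hours at 37 degrees C. The cells were HepG2 CAGA-GFP in 1% FBS DMEM, stimulated with 500 pg/mL TGF-beta after compound addition. %Activity was normalised to no-cell wells (complete cell-killing) and DMSO (no toxicity), and curves were fitted and classified.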
ATXN viability: reduces viability in counter-screen for ATXN expression inhibitors. S2 cells (HEK-293 line with an ATXN2-luciferase reporter) viability, CellTiter-Fluor protease fluorescence, 24 h. Potency, µM (titrated, usually from 56.7 µM), most hits filed as cytotoxic. hit rate 0.49% among 400,000. AID 651635; note: nearly all actives have a fitted effect of over 40% in size
The depositor's hits bear a star; i = inactive; ? = inconclusive; / = no result shown; [ ] = another dose, or the depositor's remark. Calls come from the whole dose curve; as a rule, active = well fitted curve in the direction sought with a large enough effect; inconclusive = small, poorly fitted or top-dose-only effect, or another doubt; inactive = no such curve, though single readings can be large; an effect the other way counts as inactive or inconclusive. Potency is the fitted concentration of half-maximal effect.

SMILES	TGFb SMAD3 inh	A549 tox	ATXN2 expr inh	Nrf2 block	HepG2 tox	ATXN viability
N=c1n(CCN2CCCCC2)c2ccccc2n1CC(O)c1cccc(Br)c1 (centres undefined)	-5%	?	?	-3%	-97%	?
CCOC(=O)C1CCCN(S(=O)(=O)CCNC(=O)c2cccc(OC)c2)C1 (centres undefined)	-8%	-2%	0%	18µM*	-11%	i
COc1cc(Nc2c3ccccc3nc3ccccc23)cc(OC)c1OC	?	?	?	?	-76%	18µM*
O=C1NC(=S)N/C1=C/c1ccc2c(c1)OCO2	5%	?	/	13µM*	-30%	i
Cc1ccc(-c2cc(C(=O)N/N=C/c3c(C)nn(-c4ccccc4)c3C)n[nH]2)s1	13µM*	6%	/	-17%	-31%	?
CCn1c(CNC(C)=O)nnc1SCC(=O)c1ccc(Br)cc1	-21%	0%	0%	-12%	22µM*	i
CC(C)C(NC(=O)c1ccccc1F)C(=O)NCc1ccccc1 (centres undefined)	5%	1%	-21%	-4%	8%	i
CCN1C(=O)c2ccccc2Sc2ccc(NC(=O)Nc3cccc([N+](=O)[O-])c3C)cc21	?	-20%	?	/	6%	i
COc1cc(NS(=O)(=O)c2ccc(-c3ccc(=O)[nH]n3)o2)cc(OC)c1OC	-8%	9%	8%	14%	12%	i
O=C(O)C(c1ccccc1)N1CCCC1 (centres undefined)	-1%	-1%	4%	?	9%	?
O=C(C=Cc1ccccc1)CC(c1ccccc1)N1CCOCC1 (centres undefined)	?	?	?	?	13µM*	/
CCOC(=O)c1cnc2ccc(C)cc2c1NCCc1ccc(OC)c(OC)c1	11µM*	-17%	-14%	-11%	-51%	i
CC(=O)c1c(C)[nH]c(C(=O)CN2CCN(S(=O)(=O)c3ccccc3F)CC2)c1C	4%	-13%	-2%	26µM*	-20%	i
COC(=O)[C@@H]1C[C@]2(OC(=O)c3ccccc3)C=CC(=O)C[C@@H]2N1C(=O)OCc1ccccc1	?	-8%	14µM*	-1%	-68%	/
CCOc1ccc(CCNC(=O)CN2C(=O)COc3ccc(S(=O)(=O)N4CCC(C)CC4)cc32)cc1	0%	-7%	5%	1%	-23%	i
CCC(Sc1nc(=O)cc(N)n1-c1ccccc1)C(=O)Nc1cc(C)on1 (centres undefined)	-5%	-15%	5%	2%	-6%	i
CC(=O)N(C)c1ccc(OCC(O)Cn2c3ccc(Cl)cc3c3cc(Cl)ccc32)cc1 (centres undefined)	?	?	?	21µM*	14µM*	?
O=C(Nc1ccccc1F)c1ccc([N+](=O)[O-])s1	?	?	-25%	?	-68%	i
COc1ccc(NC(=O)c2ccco2)cc1NC(=O)COc1cc(C)ccc1C(C)C	-16%	-19%	-2%	18µM*	-28%	i
Cc1ccc2c(c1)c1c(n2CC(O)Cn2ccnc2C)C(=O)CCC1 (centres undefined)	1%	-6%	-12%	-5%	-3%	i
C=CC[C@@H](CC(=O)N(CCO)Cc1ccccc1)C(=O)N[C@@H](COC(=O)[C@@H](CC=C)CC(=O)OC(C)(C)C)Cc1c[nH]c2ccccc12	?	-18%	35µM*	-26%	-38%	20µM*
N#C/C(=C(/O)COC(=O)CSc1ccc2ccccc2c1)c1nc2ccccc2[nH]1	-1%	-3%	?	16%	3%	20µM*
CC(=O)OCC(=O)Nc1ccc(Br)c(C)c1	16µM*	-1%	-2%	20%	-42%	i
CCCCN1C2=NC(c3ccccc3)CN2c2ccccc21 (centres undefined)	-5%	7%	-31%	6%	6.3µM*	i
O=C(CCN1C(=O)C2C3CCC(C3)C2C1=O)Nc1cccc(Cl)c1 (centres undefined)	-19%	8%	-4%	-13%	-89%	i
SMILES	TGFb SMAD3 inh	A549 tox	ATXN2 expr inh	Nrf2 block	HepG2 tox	ATXN viability
Cc1ccc2nc(N(CCCN(C)C)C(=O)c3ccc(S(=O)(=O)N4CCCCCC4)cc3)sc2c1	?	-15%	?	1%	16µM*	i
Cc1c(C(=O)N(Cc2cccc(Br)c2)C2CCS(=O)(=O)C2)oc2ccc(F)cc12 (centres undefined)	-8%	-12%	-12%	?	0%	?
Cc1ccc(C)c(N2CCN(C(=O)c3cc(S(=O)(=O)N4CCCC4)c[nH]3)CC2)c1	?	6%	/	15%	-17%	/
CCc1ccc(NC(=O)c2ccc(F)c(S(=O)(=O)NC3CCCCCC3)c2)cc1	11µM*	?	/	/	-17%	/
CS(=O)(=O)Nc1cccc(NC(=O)c2cccc3c(-c4cccc(C(N)=O)c4)coc23)c1	10%	/	?	/	-3%	i
COc1cccc(/C=N/Nc2ncnc3scc(-c4ccccc4)c23)c1OC	?	10%[1.84 µM]	-28%	13µM*	-61%	i
Cc1ccc(C)c(S(=O)(=O)N2CCN(C(=O)c3ccc(OCc4c(C)noc4C)cc3)CC2)c1	-20%	-3%	0%	?	14µM*	i
O=C(COc1ccc(C(=O)c2ccccc2)cc1)Nc1cccnc1	-18%	?	?	23µM*	-12%	i
O=C(Nc1ccc(Oc2cccc(C(F)(F)F)c2)nc1)c1ccco1	-3%	2%	-15%	?	-22%	?
Cc1nc(NC(N)=S)sc1C(=O)Nc1ccccc1	3%	-10%	6%	-9%	11µM*	i
Cc1c(C(=S)Nc2ccccc2)cnn1-c1ccc([N+](=O)[O-])cc1	-14%	-3%	-12%	23µM*	-36%	?
COc1ccc(Nc2c3ccccc3nc3ccccc23)cc1	?	-9%	?	-26%	-36%	i
CCOc1ccc2nc3cc(N)ccc3c(N)c2c1	/	/	13µM*	/	/	?
COc1ccc(Cc2nnc(N/N=C/c3ccc(O)cc3)[nH]c2=O)cc1OC	?	5%	1.6µM*	?	-6%	?
Cc1nc(-n2[nH]c3c(c2=O)CCCC3)[nH]c(=O)c1Cc1ccccc1	-21%	?	8.9µM*	?	-13%	18µM*
O=C(CCN1CCC(c2ccc(Cl)s2)=N1)c1ccc(Cl)s1	-30%	4%	/	1%	-31%	i

Source: PubChem (National Center for Advancing Translational Sciences (NCATS))
